GPT2 inhibitor: blocks human glutamate pyruvate transaminase 2; Recombinant GPT2, coupled pyruvate oxidase/HRP Amplex Red fluorescence; Potency, µM (series often up to 57.7 µM), without a hit: at the highest dose activity change, negative = inhibition, hits mostly inhibitors; 100,000 tested, 0.25% active; AID 1671188; further: nearly all actives have a fitted effect of over 60% in size
Target sequence (Q8TD30 whole entry, looked up): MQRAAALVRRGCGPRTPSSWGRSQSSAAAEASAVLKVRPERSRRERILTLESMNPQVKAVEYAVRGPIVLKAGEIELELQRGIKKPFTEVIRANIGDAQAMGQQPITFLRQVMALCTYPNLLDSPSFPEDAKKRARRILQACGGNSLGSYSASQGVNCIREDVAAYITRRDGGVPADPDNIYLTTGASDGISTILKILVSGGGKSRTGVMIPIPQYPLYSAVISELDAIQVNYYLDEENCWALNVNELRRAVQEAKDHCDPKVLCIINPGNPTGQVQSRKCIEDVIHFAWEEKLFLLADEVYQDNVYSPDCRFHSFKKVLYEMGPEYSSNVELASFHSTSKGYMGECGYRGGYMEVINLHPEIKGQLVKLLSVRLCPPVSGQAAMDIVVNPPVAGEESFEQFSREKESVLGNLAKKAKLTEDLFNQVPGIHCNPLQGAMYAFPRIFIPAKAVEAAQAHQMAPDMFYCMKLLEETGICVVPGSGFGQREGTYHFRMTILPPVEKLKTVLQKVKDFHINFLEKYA
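GPT2 10ng/uL, a-KG 250uM, L-Ala 2mM, HEPES pH7.5 + 0.0001% Tween; 30 min RT. Then Amplex mix (PO/HRP/ThPP), 30 min RT dark, fluorescence. AOA 50uM used as positive control.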
hNpr1 antagonist: blocks ANP-stimulated signaling of human Npr1 receptor; HEK293 hNpr1 GloSensor cGMP, ANP-stimulated luminescence; Potency, µM (series often up to 46.3 µM), for inactives: top-dose activity change, negative = inhibition, usual class: inhibitors; 76,000 tested, 1.6% active; AID 1347048; calls by dose curve; further: nearly all actives have a fitted effect of over 60% in size
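HEK293 cells stably expressing human Npr1 and cGMP GloSensor pGS-40F, loaded 2 h with 2% GloSensor reagent, given compound 30 min at room temperature. Luminescence read before and 20 min after 0.1 nM hNppA.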
FLuc inh: Photinus pyralis luciferase inhibition; P08659; purified P. pyralis luciferase, luminescence, biochemical; Potency, µM (series often up to 115 µM), actives largely listed as inhibitors; 76,000 tested, 2.5% active; further: nearly all actives have a fitted effect of over 65% in size
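FLuc 10nM, D-luciferin 10uM, ATP 10uM, Mg acetate 10mM, Tris acetate pH 7.5, Tween/BSA; cpd qHTS; enzyme added last; CCD luminescence.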
3T3 cytotox: cytotoxic compounds in NIH 3T3 cells; NIH 3T3 viability, CellTiter-Glo ATP luminescence, 48-72 h; Potency, µM (doses to about 96.7 µM), inactives show top-dose activity change, negative = cytotoxicity, usual class: inhibitors; 94,000 tested, 4.3% active; AID 1345082; further: nearly all actives have a fitted effect of over 55% in size
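Cytotoxicity is measured as loss of cellular ATP: NIH 3T3 cells (400/well) are exposed to compound for 48 or 72 hr at 37 °C, then CellTiter-Glo luminescence is imaged after 10 min at room temperature.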
HEK293 tox: cytotoxic compounds in HEK 293 cells. HEK 293 viability, ATP luminescence (CellTiter-Glo), 48-72 h. Potency, µM (titrated, usually from 115 µM), for the others: at the top dose activity change, negative = cytotoxicity, most hits filed as inhibitors. 94,000 tested, 6.6% active; further: nearly all actives have a fitted effect of over 60% in size
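HEK 293 seeded at 250 cells/well receive compound via pintool. After 48 or 72 hr at 37 degree Celsius, 5% CO2 and 95% humidity, CellTiter-Glo is dispensed and luminescence read following 10 min at room temperature.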
* hit, by the source's call; i = inactive; ? = inconclusive; · = not tested or not shown; [ ] = another dose, or the depositor's remark. The list is not random: actives were taken first. Their share in the collection is about 10%. Unless noted, the call rests on the fitted dose curve; in most records, active means well fitted curve in the direction sought with a large enough effect; inconclusive means small, poorly fitted or top-dose-only effect, or another doubt; inactive means no such curve, though single readings can be large; an effect the other way counts as inactive or inconclusive. On the % scale 0 is the no-effect control and ±100 the full control effect; potency means the concentration at half of the fitted maximal effect.

SMILES	GPT2 inhibitor	hNpr1 antagonist	FLuc inh	3T3 cytotox	HEK293 tox
N#Cc1cccc(NC(=O)NC[C@H]2C[C@@H]3CCN2C[C@@H]3CN2CCSCC2)c1	-11%[88.5 µM]	-11%[70.6 µM]	i	?	?
COc1cc2c(cc1OCc1ccccc1)N(C(=O)C(C)C)CC21CCN(C)CC1	2%[88.5 µM]	7%[70.6 µM]	i	89µM*	?
COc1ccc(-c2cc([C@H]3CN4CC[C@H]3C[C@@H]4CNC(=O)c3ccc(C(C)(C)C)cc3)n(C)n2)cc1OC	-3%	1%	i	?	20µM*
C#C[C@H]1CN2CC[C@H]1C[C@@H]2CNS(=O)(=O)c1ccc(Cl)cc1	0%[88.5 µM]	2%[70.6 µM]	i	-25%[174 µM]	-13%[172 µM]
COc1ccc(CC(=O)N2CC3(CCN(C)CC3)c3cc(OC)c(OCc4ccccc4)cc32)cc1	i	6%	i	?	32µM*
COc1cc2c(cc1OCc1ccccc1)N(C(=O)c1ccc3[nH]ccc3c1)CC21CCN(C)CC1	2%	-2%	i	22µM*	35µM*
COc1cc2c(cc1OCc1ccccc1)NC(=O)C21CCN(Cc2cccc(O)c2)CC1	4%	1%	?	22µM*	35µM*
CN1CCc2c([nH]c3ccccc23)C12CCNCC2	3%	-1%	i	?	89µM*
COc1ccc(-c2cn(C[C@H]3C[C@@H]4CCN3C[C@@H]4C(=O)NC3CC3)nn2)cc1	3%[88.5 µM]	-8%[70.6 µM]	i	-3%[174 µM]	i
CCOC(=O)[C@@H]1[C@H]2c3ccccc3N(CCOC)C(=O)[C@H]2N(C(=O)C2CCC2)[C@@H]1c1ccccc1	·	·	·	?	50µM*
OC[C@H]1C[C@@H](NC2CCOCC2)[C@H](O)[C@@H]1O	i	1%[70.6 µM]	i	-8%[174 µM]	-6%[230 µM]
CCOC(=O)[C@H]1CN(C(=O)c2ccccc2)[C@]2(C)C(=O)N(CC3CC3)c3ccccc3[C@H]12	0%[27.3 µM]	·	·	-26%[46.1 µM]	?
COc1cc2c(cc1OCc1ccccc1)N(C(=O)COc1ccccc1)CC21CCN(C)CC1	i	0%	i	22µM*	28µM*
CSc1cccc(NC(=O)NC[C@H]2C[C@@H]3CCN2C[C@@H]3CN(C)CCc2ccccn2)c1	i	-3%	i	79µM*	?
Cc1ncccc1C(=O)N1[C@H]2CC[C@@H]1c1cnc(-c3ccc(F)cc3)nc1C2	i	-29%	i	?	?
CC[C@H]1CN2CC[C@H]1C[C@@H]2CNC(=O)Nc1cc(OC)cc(OC)c1	0%[88.5 µM]	2%[70.6 µM]	i	?	-40%[172 µM]
Cc1ccsc1C(=O)N1[C@H]2CC[C@@H]1c1cnc(-c3ccccc3)nc1C2	i	·	·	?	10µM*
CCCCCOc1cc2c(cc1-c1cc(/C=C/C(=O)O)ccc1O)C(C)(C)CCC2(C)C	1%	·	·	·	·
Cc1nc(-c2ccco2)cc([C@H]2CN3CC[C@H]2C[C@@H]3CNC(=O)C2CCCCC2)n1	i	?	i	?	?
Cc1ncc2c(n1)C[C@@H]1CC[C@H]2N1S(=O)(=O)c1ccccc1C	i	3%	i	-14%	-23%
COc1cc2c(cc1OCc1ccccc1)N(C(=O)COc1ccccc1C(N)=O)CC21CCN(C)CC1	-3%	4%	i	22µM*	40µM*
Cc1nc(-c2cccs2)cc([C@H]2CN3CC[C@H]2C[C@@H]3CO)n1	-10%[88.5 µM]	2%[70.6 µM]	i	16µM*	-106%[172 µM]
Cc1nc(-c2ccccc2Br)cc([C@H]2CN3CC[C@H]2C[C@@H]3CNS(=O)(=O)c2cccs2)n1	5%	4%	i	79µM*	79µM*
Cc1nc(-c2ccccc2Br)cc([C@H]2CN3CC[C@H]2C[C@@H]3CNC(=O)c2ccc(C(C)(C)C)cc2)n1	0%	-12%	i	25µM*	10µM*
CC(C)CN1Cc2ccccc2-n2ccnc2C12CCN(C(=O)c1cccc(F)c1)CC2	i	-18%	i	?	35µM*
SMILES	GPT2 inhibitor	hNpr1 antagonist	FLuc inh	3T3 cytotox	HEK293 tox
CN1CCN(C(=O)Cc2cccn2-c2ccc(Cl)cc2)CC1	-8%	5%	i	i	-7%
CCOC(=O)[C@@H]1[C@H]2c3ccccc3N(C)C(=O)[C@H]2N(C(=O)c2cccs2)[C@@H]1c1ccccc1	·	·	·	?	79µM*
COc1ccc(-c2cc([C@H]3CN4CC[C@H]3C[C@@H]4CNS(=O)(=O)c3cc(OC)ccc3OC)n(C)n2)cc1	-15%	-4%	i	-26%	-8%
CCOC(=O)[C@H]1CN(C(=O)c2ccc(SC)cc2)[C@]2(C)C(=O)N(C)c3ccccc3[C@H]12	i	·	·	-27%[46.1 µM]	?
CSc1cccc(NC(=O)NC[C@H]2C[C@@H]3CCN2C[C@@H]3CN2CCN(c3ccccc3)CC2)c1	i	-2%	i	20µM*	22µM*
Cc1nc(-c2ccccc2)cc([C@H]2CN3CC[C@H]2C[C@@H]3CN(Cc2ccco2)Cc2ccco2)n1	3%	-16%	i	22µM*	?
CSc1cccc(NC(=O)NC[C@H]2C[C@@H]3CCN2C[C@@H]3CN2CCSCC2)c1	i	1%[70.6 µM]	i	100µM*	?
COc1cc2c(cc1OCc1ccncc1)NC(=O)C21CCN(Cc2cccc(O)c2)CC1	-3%	-20%	i	?	?
C[C@]12CC[C@H](O[C@@H]3O[C@H](CO)[C@@H](O)[C@H](O)[C@H]3O)CC1CC[C@@H]1C2CC[C@]2(C)[C@@H](C3=CC(=O)OC3)CC[C@]12O (stereo partly drawn)	i	·	·	·	·
COc1cccc(N2CC3CCC(C2)N3CC(F)(F)F)n1	i	·	·	-6%	-2%
O=C(Cc1ccc(Cl)cc1)N1CCCN(CCn2nc3n(c2=O)CCCC3)CC1	·	·	·	-7%	0%
COc1cc2c(cc1-c1cnn(C)c1)NC(=O)C21CCN(C(C)=O)CC1	i	2%[70.6 µM]	i	32µM*	2%[172 µM]
O=C(c1ccccc1)N1C[C@@H]2C[C@H](C1)c1c(/C=C/c3ccc(Cl)cc3)ccc(=O)n1C2	-9%[88.5 µM]	1%[70.6 µM]	i	?	89µM*
O=C(Nc1ccc2n(c1=O)C[C@H]1C[C@@H]2CN(C(=O)COc2ccccc2)C1)c1cccs1	-4%	-6%	i	?	?
COc1cc2c(cc1OCc1ccccc1)N(C(=O)c1cccc(N(C)C)c1)CC21CCN(C)CC1	2%	3%	i	11µM*	?
Cc1ccccc1S(=O)(=O)N1[C@H]2CC[C@@H]1c1cnc(-c3ccc(F)cc3)nc1C2	-7%	?	i	?	28µM*
CCC(CC)c1cc([C@H]2CN3CC[C@H]2C[C@@H]3CNS(C)(=O)=O)nc(-c2ccncc2)n1	-5%	2%	i	-15%	-10%
